# Several values for one entry are separate records, joined by “and”; a condition that tells them apart may be missing. Equal entries are not always repeated. Results filed as inconclusive are left out. Activity calls are given as the source filed them. Cut-off read from the data, not from the text of the source, unless noted: active = inhibition above about 80%; inactive = the rest.
# How the values were obtained:
# [1] = viability loss in pontine glioma line – cell-based, SU-DIPG-XVII, MIPE5.0, CellTiter-Glo, qHTS, dose response (AID 1347060; cut-off not given, nearly all actives have AC50 up to about 26 µM;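 for AC50: cells exposed to compound for 48 hours before viability readout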); details: CellTiter-Glo ATP luminescence
# [2] = viability loss in pontine glioma line – cell-based, SU-DIPG-IV, MIPE4.0, CellTiter-Glo, qHTS, dose response (AID 1347063; cut-off not given, nearly all actives have AC50 up to about 30 µM;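 note: compound exposure lasted 48 hours before the viability readout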); details: CellTiter-Glo ATP luminescence
# [3] = viability loss in pontine glioma line – cell-based, SU-DIPG-XIII, MIPE5.0, CellTiter-Glo, qHTS, dose response (AID 1347064; cut-off not given, nearly all actives have AC50 up to about 23 µM;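 for AC50: cells exposed to compound for 48 hours before the viability read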); details: CellTiter-Glo ATP luminescence
# [4] = viability loss in pontine glioma line – cell-based, SU-DIPG-XXV, MIPE5.0, CellTiter-Glo, qHTS, dose response (AID 1347065; cut-off not given, nearly all actives have AC50 up to about 26 µM;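 note: cells exposed to compound for 48 hours before ATP readout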); details: CellTiter-Glo ATP luminescence
# [5] = JHH-DIPG-1 glioma cell viability, MIPE5.0 library, CellTiter-Glo luminescence, qHTS (AID 1347067; cut-off not given, nearly all actives have AC50 up to about 26 µM;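 note: cells exposed to compound for 48 hours before readout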); details: JHH-DIPG-1 glioma viability, CellTiter-Glo ATP luminescence
# [6] = growth inhibition of DIPG cells – cell-based, MIPE5.0 library, qHTS (AID 1347068; cut-off not given, nearly all actives have IC50 up to about 30 µM;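 for IC50: cells exposed to compound for 48 hours before viability readout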); details: SU-DIPG-XXV viability
# [7] = growth inhibition of DIPG cells – cell-based, MIPE4.0 library, CellTiter-Glo luminescence, qHTS (AID 1347066; cut-off not given, nearly all actives have AC50 up to about 30 µM;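 note: cells exposed to compound for 48 hours before readout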); details: SU-DIPG-VI viability, CellTiter-Glo ATP luminescence
# [8] = viability loss with induced miR-34 in A549 – imaging, A549 dox-inducible miR-34, nuclei and caspase counts, primary screen (AID 1347080;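 active = compounds whose cell count with miR-34 switched on is under 0.7 times the count with it off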); details: A549 miR-34 inducible, Hoechst nuclei count, 48 h
# [9] = MELAS cybrid and Rieske KO viability enhancers – cell-based, MELAS cybrids, Rieske KO mouse fibroblasts, CellTiter-Glo, primary screen (AID 1508586;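 active = mean z-score across replicates of 1.96 or higher in either the MELAS or the Rieske mutant cell line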;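 note: z relative to plate mean and SD of compound and empty wells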); details: low glucose
# [10] = growth inhibition, single agent or in combination, cell-based, chromothripsis tumors, cisplatin or BGB combos (AID 1671449); details: LFS_MB_P medulloblastoma cells;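 note: cells exposed for 96 hours; 0% = vehicle DMSO and 100% = killing by high DMSO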
# [11] = growth inhibition, single agent and combos, cell-based, chromothripsis tumors, cisplatin or BGB combos (AID 1671450); details: HDN33 neuroblastoma cells, stronger effect = higher value;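 note: cells exposed to compound for four days; 0% = vehicle DMSO and 100% = cell killing by high DMSO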
# [12] = growth inhibition, single agents and combos, ICB984, cell-based, cisplatin or BGB combos, synergistic combos for chromothripsis tumors (AID 1671451; call rule not given here;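 note: cells exposed for 96 hours before readout; 0% = vehicle DMSO and 100% = killing by high DMSO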); details: ICB984 medulloblastoma cells, drug combinations, stronger effect = higher value
# [13] = growth inhibition, single agents and combos, HTB85, cell-based, BGB or cisplatin IC20 combos, synergistic combos for chromothripsis tumors (AID 1671453); details: HTB85 osteosarcoma cells, drug combinations, stronger effect = higher value;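 note: cells exposed for 96 hours before readout; 0% = vehicle DMSO and 100% = high DMSO killing control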
# [14] = growth inhibition, MDA-MB-436, cell-based, BGB or cisplatin combos, synergistic combos for chromothripsis tumors (AID 1671458; call rule not given here;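 note: cells exposed for 96 hours; 0% = vehicle DMSO and 100% = killing by high DMSO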); details: MDA-MB-436 breast carcinoma growth inhibition, drug combinations, stronger effect = higher value
# [15] = BT084 cell growth, single and combined drugs, ICGC_MB145, cisplatin and BGB IC40 combos (AID 1671461); details: BT084 medulloblastoma cells, drug combinations, stronger effect = higher value;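 note: cells exposed to drugs for 96 hours; 0% = vehicle DMSO and 100% = high DMSO full killing control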
# [16] = RCMB18 cell growth, single agent and combined, cisplatin and BGB IC40 combos (AID 1671462); details: RCMB18 medulloblastoma cells, stronger effect = higher value;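 note: cells exposed to compound for four days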
smiles,measurement,setting,value
CC(N[C@H]1CCCC[C@@H]1NC(=O)c1ccc(Cl)cc1)c1cccc2ccccc12 (some centres not stated),AC50,[1],8.33 µM (active)
same,AC50,[2],0.148 µM (active)
same,AC50,[3],7.42 µM (active)
same,AC50,[4],8.33 µM (active)
same,AC50,[5],9.34 µM (active)
same,IC50,[6],16.6 µM (active)
C/C(O)=C(\C#N)C(=O)Nc1ccc(C(F)(F)F)cc1,outcome,[1],inactive
same,outcome,[2],inactive
same,outcome,[3],inactive
same,outcome,[4],inactive
same,outcome,[7],inactive
same,outcome,[5],inactive
same,outcome,[6],inactive
CC1(C)CCC2=C(O1)c1ccccc1C(=O)C2=O,AC50,[1],11.8 µM (active)
same,AC50,[2],20.9 µM (active)
same,AC50,[3],6.61 µM (active)
same,AC50,[4],9.34 µM (active)
same,AC50,[7],20.9 µM (active)
same,AC50,[5],7.42 µM (active)
same,IC50,[6],23.5 µM (active)
same,fold change,"[8]; stronger effect = lower value, cell number ratio, induced over uninduced",1.06 (inactive) and 1.01 (inactive)
same,fold change,[8]; measured here: relative caspase fold change +Dox/-Dox,0.218 and 1.14 and 0.258
same,cell count,"[8]; measured here: total cells with miR-34 induction, stronger effect = lower value",1260 and 1140 and 1760
same,cell count,[8]; measured here: total cells without miR-34 induction,1190 and 1130 and 1740
same,z-score,"[9]; MELAS cybrid survival, CellTiter-Glo 48 h, stronger effect = higher value",1.23 (inactive)
same,z-score,"[9]; Rieske KO mouse fibroblast survival, CellTiter-Glo 72 h",-4.3
same,inhibition,"[10]; at 0.5 µM, stronger effect = higher value",-7.4% (inactive) and 16.4% (inactive)
same,inhibition,"[10]; measured here: combination with BGB IC20, at 0.005 µM",-31.4% and 0.116%
same,inhibition,"[10]; measured here: combination with BGB IC40, at 0.005 µM",-87% and -10.2%
same,inhibition,"[10]; measured here: combination with BGB IC40, at 0.05 µM",-28.3% and -0.424%
same,inhibition,"[10]; measured here: combination with cisplatin, at 0.5 µM, stronger effect = higher value",51.9% and 10.9%
same,inhibition,"[10]; measured here: combination with cisplatin, at 5 µM, stronger effect = higher value",111% and 116%
same,inhibition,"[11]; BGB combo, at 5 µM",99.6% and 99%
same,inhibition,[11]; at 0.5 µM,-4.92% (inactive) and -3.55% (inactive)
same,inhibition,"[11]; cisplatin combo, at 5 µM",99% and 99.1%
same,inhibition,"[11]; measured here: with BGB IC20 combination, at 0.5 µM",-10.6% and -8.55%
same,inhibition,"[11]; measured here: with cisplatin IC20 combination, at 0.5 µM",4.95% and -8.23%
same,inhibition,"[11]; single agent, at 5 µM",99.5% and 99.2%
same,inhibition,"[12]; BGB IC20 combo, at 0.005 µM",-11% and 11%
same,inhibition,"[12]; BGB IC40 combo, at 0.005 µM",-16.5% and -32.8%
same,inhibition,"[12]; BGB IC40 combo, at 0.05 µM",91.3% and 98.3%
same,inhibition,[12]; at 0.5 µM,-22.3% (inactive) and -31.1% (inactive)
same,inhibition,"[12]; cisplatin combo, at 0.05 µM",91.3% and 98.3%
same,inhibition,"[12]; cisplatin combo, at 0.5 µM",-20.6% and -42.9%
same,inhibition,"[12]; cisplatin combo, at 5 µM",-38.6% and -41.8%
same,inhibition,"[12]; measured here: 5 uM single agent, at 5 µM",2.52% and -3.56%
same,inhibition,[13]; at 0.5 µM,-5.23% (inactive) and 6.87% (inactive)
same,inhibition,"[13]; measured here: with BGB IC20, at 0.5 µM",23.7% and 5.32%
same,inhibition,"[13]; measured here: with BGB IC20, at 5 µM",76.7% and 64.8%
same,inhibition,"[13]; measured here: with cisplatin IC20, at 0.5 µM",-20.9% and 1.14%
same,inhibition,"[13]; measured here: with cisplatin IC20, at 5 µM",61.5% and 60.9%
same,inhibition,"[13]; single agent, at 5 µM",70.5% and 62.3%
same,inhibition,[14]; at 0.5 µM,-2.8% (inactive) and -3.21% (inactive)
same,inhibition,"[14]; measured here: BGB combination, at 0.5 µM",3.02% and -1.78%
same,inhibition,"[14]; measured here: BGB combination, at 5 µM",81.9% and 78.2%
same,inhibition,"[14]; measured here: cisplatin combination, at 0.5 µM",-22.4% and -3.57%
same,inhibition,"[14]; measured here: cisplatin combination, at 5 µM",86.7% and 87.2%
same,inhibition,[15]; at 0.5 µM,-12.5% (inactive) and -0.136% (inactive)
same,inhibition,"[15]; cisplatin combination, at 0.5 µM",-14.9% and 2.47%
same,inhibition,"[15]; cisplatin combination, at 5 µM",78.1% and 100%
same,inhibition,"[15]; measured here: BGB IC40 combination 0.05 uM, at 0.05 µM",-20.9% and -18.5%
same,inhibition,"[15]; single agent, at 5 µM",99.5% and 99.6%
same,inhibition,[16]; at 0.5 µM,-1.45% (inactive) and 6.25% (inactive)
same,inhibition,"[16]; cisplatin combo, at 5 µM",101%
same,inhibition,"[16]; measured here: BGB IC40 combination, at 0.05 µM",-6.29% and -29%
same,inhibition,"[16]; measured here: combination with cisplatin, at 0.5 µM",-0.361% and 36.6%
same,inhibition,"[16]; single agent, at 5 µM",98.1% and 99.3%

# — PubChem BioAssay
